# Screening data deposited in PubChem by Sanford-Burnham Center for Chemical Genomics.
# An excerpt weighted towards active compounds, which were near 28% of everything screened.
# Mac1 fbg inh – inhibitors of CD11b/CD18 adhesion to fibrinogen, primary screen, K562 cells, luminescence; inhibition, % at 10 µM; ATPlite luminescence; Mn2+ added to activate the integrin; hit rate 0.54% among 93,000; AID 1497, 2009;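 active = primary inhibition of 50% or more at 10 µM, then 40% or more on retest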
# CYP2C19 inhib – blockers of cytochrome P450 2C19 activity – biochemical, luminescence, ADME assay, primary screen | inhibition, % at 5 µM | hit rate 21% among 96,000 | CYP2C19 Supersomes, luciferin-H EGE luminescence, 30 min;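 active = CYP2C19 inhibition above a set limit at 5 µM in the primary screen, cut at about 50% in these data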
# CYP2C9 inh – blockers of cytochrome P450 2C9 activity – biochemical, luminescence, ADME assay, primary screen; P11712; CYP2C9 Supersomes, luciferin-H conversion; inhibition, % at 5 µM; hit rate 20% among 96,000;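 active = blocking of liver enzyme CYP2C9 beyond about 50% at 5 µM, limit read from the data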
# Target sequence (P11712 whole entry, looked up): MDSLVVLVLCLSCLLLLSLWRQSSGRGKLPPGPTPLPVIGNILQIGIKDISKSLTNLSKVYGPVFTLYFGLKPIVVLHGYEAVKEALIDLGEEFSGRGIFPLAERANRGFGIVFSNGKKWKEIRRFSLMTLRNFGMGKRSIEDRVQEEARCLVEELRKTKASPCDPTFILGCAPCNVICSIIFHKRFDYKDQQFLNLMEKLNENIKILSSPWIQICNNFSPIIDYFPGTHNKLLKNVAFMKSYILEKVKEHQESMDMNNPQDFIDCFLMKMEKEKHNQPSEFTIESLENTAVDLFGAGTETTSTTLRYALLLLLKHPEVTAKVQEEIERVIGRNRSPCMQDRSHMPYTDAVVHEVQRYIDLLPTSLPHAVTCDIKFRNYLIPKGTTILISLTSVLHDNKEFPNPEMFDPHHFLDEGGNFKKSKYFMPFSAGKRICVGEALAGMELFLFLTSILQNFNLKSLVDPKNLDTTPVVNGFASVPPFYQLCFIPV
# CYP2C19 act – human CYP2C19 activators, primary screen, biochemical, luminescence; Cytochrome P450 2C19 (Homo sapiens), P33261; recombinant CYP2C19, luciferin-H EGE luminescence; active compounds read high; 0 = fully inhibited enzyme, 1 = untreated enzyme; activation factor at 5 µM; 96,000 tested, under 10 active; AID 1025, 2008;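 active = activation factor of at least 2 at 5 µM in the primary screen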
# CYP2C9 activ – human CYP2C9 activators, primary screen, biochemical, luminescence. recombinant CYP2C9, luciferin-H conversion; active compounds read high; factor 1 = untreated enzyme, 0 = blocked. activation factor at 5 µM. hit rate 1.4% among 96,000;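 active = activation factor of 2 or more for CYP2C9 at a 5 µM dose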
# Mac1 fbg enh – enhancers of CD11b/CD18 adhesion to fibrinogen, primary screen, K562 cells, luminescence; ATPlite luminescence; Integrin beta-2 (Homo sapiens) + Integrin alpha-M (Homo sapiens), P05107+P11215; hit rate 0.07% among 93,000; activation, % at 10 µM; AID 1499, 2009;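 active = 10 µM primary screen giving 50% or more activity, confirmed by 40% or more on retest at that dose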
# Hits are given with their value; n = inactive; x = no result shown.
SMILES,Mac1 fbg inh,CYP2C19 inhib,CYP2C9 inh,CYP2C19 act,CYP2C9 activ,Mac1 fbg enh
Cc1cccc2cc(COC(=O)C3CCCCC3)c(=O)[nH]c12,n,n,n,n,n,n
CCn1c(=O)c2c3c(sc2n2c(=S)[nH]nc12)CCC3,n,80,97,n,n,n
Cc1ccc2nc(NCCO)nc(-c3ccccc3)c2c1,n,n,n,n,n,n
Cc1cc(NC(=O)c2c(F)cccc2Cl)n(-c2nc3ccccc3[nH]2)n1,n,86.4,94.8,n,n,n
COc1ccc(C(=O)NCCn2cc(SCC(=O)NCc3ccco3)c3ccccc32)cc1,n,96,85,n,n,n
CCOC(=O)c1c(C)[nH]c(C(=O)COC(=O)/C=C/c2ccc3c(c2)OCO3)c1C,n,x,x,x,x,n
CC(C(=O)N=c1sc2ccccc2n1C)N1C(=O)C2CC=CCC2C1=O (stereo not drawn),n,80,58,n,n,n
CN=C(Nc1cc(C)nn1-c1ccccc1)c1ccc(F)cc1,n,92,n,n,n,n
Cc1ccc(-c2nn(C)c(=O)c3ccccc23)cc1CNS(C)(=O)=O,n,n,n,n,2.3,n
COc1ccc(OC)c(Nc2nc(-c3sc(NC(=O)CC(C)C)nc3C)cs2)c1,n,n,78.4,n,n,n
Cc1ccc(-c2nc3cnccn3c2Nc2ccccc2)o1,n,82.6,76.5,n,n,n
Cc1cc(C)c(C)c(OCC(=O)N2CCCCCC2)c1,n,n,n,n,n,n
CCOc1cc(/C=N/NC(=O)CN2CCCCC2)ccc1OCc1ccccc1,x,n,n,n,n,x
CCn1c(=O)cc(SCC(=O)N2CCCCC2)c2ccccc21,n,n,n,n,n,n
COc1ccccc1/C=C/C(=O)NC(=S)N(C)C1CCCCC1,x,n,n,n,2.6,x
CCOc1ccccc1-c1nnc(SCC(=O)NC2CC3CCC2C3)n1CC (stereo not drawn),n,77,n,n,n,n
Cc1ccc(-c2noc(CCC(=O)N3CCCC3)n2)cc1,n,52,52,n,n,n
CCn1c(C(=O)NCc2ccccn2)cc2sccc21,n,66,n,n,n,n
COc1ccccc1NC(=O)c1c(NC(=O)c2ccco2)sc2c1CCC2,n,n,64,n,n,n
Cc1cc(C)nc(NC(=O)C(c2ccccc2)c2ccccc2)n1,x,n,70.7,n,n,x
COC(=O)c1ccc(CSc2nc(-c3ccco3)cc(C(F)(F)F)n2)o1,n,n,75,n,n,n
CC(c1ccccc1F)n1cc(C(=O)NCc2ccncc2)nn1 (stereo not drawn),n,53.6,69.1,n,n,n
Cn1cc(SCC(=O)Nc2nc3ccccc3s2)c2ccccc21,n,n,n,n,n,n
COc1ccccc1C(=O)Nc1ccc2c(c1)nc1n2CCSC1,n,n,n,n,2,n
Cc1cc(Nc2ccccc2)nn1C(=O)c1ccc(Cl)cc1,n,n,54.7,n,n,n
SMILES,Mac1 fbg inh,CYP2C19 inhib,CYP2C9 inh,CYP2C19 act,CYP2C9 activ,Mac1 fbg enh
Cc1cc(C)c(C(N)=O)c(NC(=O)Nc2ccccc2)n1,n,n,n,n,n,n
Cc1cccc(NS(=O)(=O)c2ccccc2)n1,n,n,n,n,n,n
O=c1oc2ccccc2n1CCc1ccccc1,n,86.1,n,n,n,n
Cn1nnc(-c2ccc(OCc3ccccc3F)cc2)n1,n,66.2,n,n,n,n
COc1ccc(S(=O)(=O)N2CCC(N3CCCCC3)CC2)cc1,n,n,n,n,n,n
COC(=O)c1ccccc1NS(=O)(=O)c1cn(C)c(=O)n(C)c1=O,n,n,n,n,n,n
COc1ccc(NC(=O)C2OC3OC(C)(C)OC3C3OC(C)(C)OC23)cc1 (stereo not drawn),n,n,n,n,n,n
Cc1nnc(SCC(=O)Nc2nsc(-c3ccccc3)n2)s1,n,n,n,n,n,n
COc1ccc(C2(C(=O)N3CCOCC3)CCOCC2)cc1OC,n,n,n,n,n,n
O=C(COC(=O)c1cnccn1)c1ccc2c(c1)CCCC2,n,n,n,n,n,n
COCCN(C(=O)c1csnn1)C(C(=O)NC(C)(C)C)c1cccc(OC)c1 (stereo not drawn),n,n,n,n,n,n
CC(=O)N1CCC(N(C(=O)Nc2c(F)cccc2F)C(C)C)CC1,n,n,n,n,n,n
O=C(Nc1ccccc1)c1cccnc1N1CCCC1,n,n,n,n,n,n
c1ccc([C@H]2CC3C[C@@H](c4ccccc4)N2O3)cc1,x,n,n,n,n,x
O=C(NS(=O)(=O)c1ccccc1)c1ccccc1O,x,n,89,n,n,x
Cc1nc2ccccc2n2c(-c3ccccc3)c3c(=O)n(C)c(=O)n(C)c3c12,n,n,n,n,n,n
COc1cc(C(c2nnnn2C(C)(C)C)N2CCN(c3nc4ccccc4s3)CC2)ccc1O (stereo not drawn),n,60.6,97.0,n,n,n
COc1ccc(/C=C/C(=O)c2c(O)ccc3c(C)cc(=O)oc23)cc1,n,x,x,x,x,n
COc1ccc(-n2c(N)c(C(=O)NCC3CCCO3)c3nc4ccccc4nc32)c(OC)c1 (stereo not drawn),n,n,55,n,n,n
CC1CCN(S(=O)(=O)c2cn(CC(=O)N3CCN(C)CC3)c(=O)c3ccccc23)CC1,n,n,n,n,n,n
COc1ccc(OC)c(-n2c(=S)[nH]c3cc(C(=O)NCCCN4CCCC4=O)ccc3c2=O)c1,n,n,n,n,n,n
